Source: the antibiotic and cytotoxicity screens of Wong et al. (2023)
Hit rate of the full screen: of about 39,000 compounds, about 3,300 (8.5%) were called active. Many of the other results were omitted from the sample, so actives are more common in it than they were.

What follows are compounds tested on HepG2 (assay: cytotoxicity call (relative viability < 0.9)). Conditions: 10 µM.

SMILES | cytotoxicity call
C[C@@H]1CN([C@H](C)CO)C(=O)c2cc(NC(=O)Nc3cccc4ccccc34)ccc2O[C@@H](C)CCCCO[C@@H]1CN(C)S(=O)(=O)c1cn(C)cn1 | inactive
C[C@H](CO)N1C[C@H](C)[C@@H](CN(C)Cc2ccc(C(F)(F)F)cc2)Oc2ccc(NC(=O)CCC(F)(F)F)cc2CC1=O | inactive
Cc1cc(C)c(-c2ccc(NC(=O)[C@H](Cc3ccc(C(=O)NCCS(=O)(=O)O)cc3)c3ccc(-c4ccc(C(C)(C)C)cc4)cc3)cc2)c(C)c1 | active
Cc1noc(C)c1NC(=O)Nc1ccc2c(c1)CC(=O)N([C@H](C)CO)C[C@H](C)[C@@H](CN(C)S(=O)(=O)c1cccs1)O2 | inactive
C[C@H]1CCCCO[C@@H](CN(C)C(=O)NC2CCCCC2)[C@@H](C)CN([C@@H](C)CO)C(=O)c2cc(NC(=O)Nc3ccccc3)ccc2O1 | inactive
C[C@H]1CCCCO[C@H](CN(C)S(=O)(=O)c2ccc(F)cc2)[C@@H](C)CN([C@@H](C)CO)C(=O)c2cc(NS(=O)(=O)c3ccc(Cl)cc3)ccc2O1 | active
CCCNC(=O)C[C@@H]1CC[C@@H]2[C@H](COc3ccc(NC(=O)c4ccc5c(c4)OCO5)cc3C(=O)N2C)O1 | inactive
COc1ccc(NC(=O)Nc2ccc3c(c2)C(=O)N([C@@H](C)CO)C[C@@H](C)[C@@H](CN(C)S(=O)(=O)c2ccc(OC)cc2)OCCCC[C@@H](C)O3)cc1 | inactive
COC(=O)[C@@H](NC(=O)Cn1cc(CCC(=O)NO)nn1)c1ccccc1 | inactive
Cc1noc(C)c1S(=O)(=O)Nc1ccc2c(c1)CC(=O)N([C@H](C)CO)C[C@H](C)[C@H](CN(C)CC1CC1)O2 | inactive
C[C@H](CO)N1C[C@H](C)[C@@H](CN(C)C(=O)Nc2ccc(C(F)(F)F)cc2)Oc2ccc(NC(=O)Cn3cnnn3)cc2CC1=O | inactive
Cc1ccc(S(=O)(=O)Nc2ccc3c(c2)CC(=O)N([C@@H](C)CO)C[C@@H](C)[C@@H](CN(C)S(=O)(=O)c2c(C)noc2C)O3)cc1 | inactive
Cc1noc(C)c1S(=O)(=O)Nc1ccc2c(c1)C(=O)N([C@@H](C)CO)C[C@@H](C)[C@@H](CN(C)C(=O)Nc1cccc3ccccc13)OCCCC[C@@H](C)O2 | active
CCOc1ccn(-c2ccc(F)cc2)c(=O)c1C(=O)Nc1ccc(Oc2ccnc(N)c2Cl)c(F)c1 | inactive
Cc1noc(C)c1NC(=O)N(C)C[C@H]1Oc2ccc(NC(=O)Cn3cnnn3)cc2C(=O)N([C@H](C)CO)C[C@@H]1C | inactive
C[C@H]1CN([C@@H](C)CO)C(=O)Cc2cc(NS(=O)(=O)c3ccc(Cl)cc3)ccc2O[C@H]1CN(C)Cc1ccc(Cl)c(Cl)c1 | active
COc1ccc2c3c(n(c2c1)C)[C@@H](CO)N(C[C@]13CCN(CC1)C(=O)c1cnccn1)C(=O)c1cnccn1 | inactive
C[C@@H]1CN([C@@H](C)CO)C(=O)c2cccc(NC(=O)C3CCCCC3)c2O[C@H]1CN(C)Cc1ccc(-c2ccccc2)cc1 | inactive
C[C@@H]1CN([C@@H](C)CO)S(=O)(=O)c2ccc(-c3ccncc3)cc2O[C@@H]1CN(C)Cc1ccc(Oc2ccccc2)cc1 | inactive
C[C@H]1CCCCO[C@H](CN(C)C(=O)Nc2ccc3c(c2)OCO3)[C@@H](C)CN([C@@H](C)CO)C(=O)c2cc(NS(=O)(=O)c3ccc(F)cc3)ccc2O1 | inactive
CC(=O)N[C@H]1[C@H](O/N=[N+](\[O-])N2CCCC2)O[C@H](CO)[C@@H](O)[C@@H]1O | inactive

SMILES | cytotoxicity call
C[C@@H]1CN([C@H](C)CO)C(=O)c2c(c3ccccc3n2C)-c2ccccc2CO[C@H]1CN(C)Cc1cccc(F)c1 | inactive
C[C@H]1CN([C@@H](C)CO)C(=O)Cc2cc(NC(=O)Cc3ccccc3)ccc2O[C@H]1CN(C)Cc1ccc(-c2ccccc2)cc1 | active
NC1CCN(C(=O)NC2CCCCC2)CC1 | inactive
O=C(C[C@@H]1C[C@@H]2c3cc(NS(=O)(=O)c4ccc(F)cc4)ccc3O[C@@H]2[C@H](CO)O1)N1CCCCC1 | inactive
O=C(O)c1cccnc1Nc1cccc(C(F)(F)F)c1 | inactive
C[C@H](CO)N1C[C@H](C)[C@H](CN(C)Cc2ccc(C(F)(F)F)cc2)OCCCC[C@H](C)Oc2ccc(NC(=O)Cc3ccccc3)cc2C1=O | inactive
Cc1cc(C(=O)Nc2cccc3c2O[C@H](CN(C)Cc2ccc(C(=O)O)cc2)[C@H](C)CN([C@H](C)CO)C3=O)n(C)n1 | inactive
Cc1noc(C)c1S(=O)(=O)N(C)C[C@@H]1OCCCC[C@@H](C)Oc2ccc(NC(=O)Nc3ccccc3)cc2C(=O)N([C@H](C)CO)C[C@H]1C | inactive
Cc1noc(C)c1NC(=O)Nc1ccc2c(c1)C(=O)N([C@H](C)CO)C[C@@H](C)[C@H](CN(C)C(=O)C1CCCCC1)OCCCC[C@@H](C)O2 | inactive
CCNC(=O)C[C@H]1CC[C@@H](NC(=O)C2CC2)[C@@H](CO)O1 | inactive
CC(C)c1cn(CC[C@H]2CC[C@H](N)[C@@H](CO)O2)nn1 | inactive
COCC#Cc1ccc([C@@H]2[C@@H](CO)N3C(=O)CN(C(=O)C4CCOCC4)C[C@H]23)cc1 | inactive
C[C@H]1CN([C@@H](C)CO)C(=O)c2cc(NC(=O)Cn3cnnn3)ccc2O[C@H]1CN(C)S(=O)(=O)c1ccc(F)cc1 | inactive
C[C@@H]1CN([C@@H](C)CO)C(=O)c2cc(NC(=O)Cc3ccccc3)ccc2O[C@@H](C)CCCCO[C@@H]1CN(C)Cc1ccccc1 | inactive
C[C@@H]1CN([C@@H](C)CO)C(=O)c2cccc(NC(=O)NC3CCCCC3)c2O[C@@H]1CN(C)C(=O)Nc1ccc(C(F)(F)F)cc1 | inactive
CC(C)NC(=O)N(C)C[C@H]1OCc2cn(nn2)CCCC(=O)N([C@@H](C)CO)C[C@@H]1C | inactive
CN(C)CCCN1c2ccccc2Sc2ccc(Cl)cc21.Cl | active
Cc1ccc(S(=O)(=O)N(C)C[C@@H]2Oc3ccc(NC(=O)CCCN(C)C)cc3C(=O)N([C@H](C)CO)C[C@@H]2C)cc1 | inactive
CC[C@@]1(O)C(=O)OCc2c1cc1n(c2=O)Cc2c-1nc1cc(F)c(C)c3c1c2[C@@H](N)CC3 | active
COc1ccccc1C#Cc1cnc2c(c1)C(=O)N([C@@H](C)CO)C[C@@H](C)[C@H](CN(C)C(=O)CC1CC1)O2 | inactive
